# The other results are listed elsewhere or left out. The source made the active and inactive calls.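 The calls were made as follows: active = inhibition reaching a set limit in any replicate at 20 µM, the limit being 80% of the first screen's; inactive = the rest.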
# Molecular target: DNA dC->dU-editing enzyme APOBEC-3G (Homo sapiens) (UniProt Q9HC16)
# Experiment: APOBEC3G deaminase inhibitor retest, confirmation, biochemical, fluorescence, single-stranded DNA substrate, single concentration (AID 493152)
# Conditions: recombinant A3G ssDNA deaminase, UDG/FAM-TAMRA fluorescence; at 20 µM; stronger effect = higher value
# DNA dC->dU-editing enzyme APOBEC-3G (Homo sapiens), sequence (Q9HC16 whole entry, looked up): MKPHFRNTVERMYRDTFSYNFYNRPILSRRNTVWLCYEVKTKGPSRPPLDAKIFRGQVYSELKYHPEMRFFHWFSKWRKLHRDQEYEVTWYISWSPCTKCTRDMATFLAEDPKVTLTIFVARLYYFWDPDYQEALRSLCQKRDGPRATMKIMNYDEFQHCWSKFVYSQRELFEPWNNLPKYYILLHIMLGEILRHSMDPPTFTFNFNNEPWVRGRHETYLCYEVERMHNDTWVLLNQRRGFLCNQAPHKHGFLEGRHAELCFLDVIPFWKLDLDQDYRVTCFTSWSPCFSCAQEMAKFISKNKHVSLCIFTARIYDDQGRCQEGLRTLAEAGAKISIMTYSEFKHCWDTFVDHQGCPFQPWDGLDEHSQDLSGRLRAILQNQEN
compound,measurement,value
COC(=O)N(c1ccc(OC)cc1)P1(=S)OCCC(C)O1 (stereo unspecified),inhibition,42.1% (active)
